According to PubChem BioAssay:
For some assays here: Potency and affinity values are given separately. Calls of active or inactive are those of the source. Unless noted, how the calls were made is not given here.

Tests used:
[1] = antimalarial activity against Dd2 strain (AID 2302;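 active means growth inhibition above 50% at the single 2 µM test dose, taken to imply half-maximal potency below 2 µM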;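 further: 0% = DMSO untreated growth and 100% = chloroquine plus artemisinin killed control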); settings: P. falciparum Dd2 in RBCs, LDH growth readout, 72 h; at 2 µM; stronger effect = higher value
[2] = human hepatoma cell viability loss – ATP luminescence, cytotoxicity control for P. falciparum antimalarial project, primary screen (AID 2303;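 active means inhibition above 50%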;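 further: 0% = DMSO wells and 100% = digitonin-killed cells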); settings: HepG2 viability, 24-48 h, at 10 µM, stronger effect = higher value
[3] = target: L-lactate dehydrogenase (Plasmodium falciparum (isolate CDC / Honduras)) (UniProt Q27743); experiment: PfLDH activity inhibition – cell lysate, 3D7 strain, counter-screen for P. falciparum growth inhibition project (AID 2304);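 further: 0% = vehicle and 100% = reference inhibitor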; settings: P. falciparum 3D7 crude extract, LDH APAD/NBT absorbance; at 2 µM; stronger effect = higher value
[4] = inhibition of 3D7 malaria parasite growth – strain 3D7 (AID 2306);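 further: 0% = DMSO wells and 100% = chloroquine plus artemisinin control wells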; settings: P. falciparum 3D7 erythrocytic growth, LDH absorbance, 72 h; at 2 µM; stronger effect = higher value
[5] = target: Calcium-dependent protein kinase 1 (Plasmodium falciparum (isolate 3D7)) (UniProt P62344); experiment: PfCDPK1 kinase inhibitors, biochemical, TCAMS library (AID 1159585; cut-off not given, nearly all actives have IC50 up to about 0.98 µM;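 further: inhibitors leave more ATP so luminescence rises with inhibition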); settings: recombinant PfCDPK1, Kinase-Glo ATP depletion luminescence
[6] = target: Plasmodium falciparum protein kinase 6 (PK6, PF3D7_1337100) (UniProt Q8IDW1); experiment: PfPK6 kinase inhibitors, biochemical, TCAMS library (AID 1159586); settings: recombinant PfPK6, Kinase-Glo ATP depletion luminescence
[7] = target: Protein kinase 7 (PK7), Plasmodium falciparum 3D7 (PF3D7_0213400) (UniProt Q7YTF7); experiment: inhibition of Plasmodium PK7 catalytic activity – biochemical, TCAMS antimalarial set, Kinase-Glo luminescence (AID 1159587); settings: recombinant PfPK7, Kinase-Glo ATP depletion luminescence
[8] = target: Calcium-dependent protein kinase 4 (Plasmodium falciparum (isolate 3D7)) (UniProt Q8IBS5); experiment: PfCDPK4 kinase inhibitors, biochemical, TCAMS library (AID 1159588; cut-off not given, nearly all actives have IC50 up to about 0.91 µM); settings: recombinant PfCDPK4, Kinase-Glo ATP depletion luminescence
Chain of Calcium-dependent protein kinase 4 (Plasmodium falciparum (isolate 3D7)) (Q8IBS5 whole entry, looked up): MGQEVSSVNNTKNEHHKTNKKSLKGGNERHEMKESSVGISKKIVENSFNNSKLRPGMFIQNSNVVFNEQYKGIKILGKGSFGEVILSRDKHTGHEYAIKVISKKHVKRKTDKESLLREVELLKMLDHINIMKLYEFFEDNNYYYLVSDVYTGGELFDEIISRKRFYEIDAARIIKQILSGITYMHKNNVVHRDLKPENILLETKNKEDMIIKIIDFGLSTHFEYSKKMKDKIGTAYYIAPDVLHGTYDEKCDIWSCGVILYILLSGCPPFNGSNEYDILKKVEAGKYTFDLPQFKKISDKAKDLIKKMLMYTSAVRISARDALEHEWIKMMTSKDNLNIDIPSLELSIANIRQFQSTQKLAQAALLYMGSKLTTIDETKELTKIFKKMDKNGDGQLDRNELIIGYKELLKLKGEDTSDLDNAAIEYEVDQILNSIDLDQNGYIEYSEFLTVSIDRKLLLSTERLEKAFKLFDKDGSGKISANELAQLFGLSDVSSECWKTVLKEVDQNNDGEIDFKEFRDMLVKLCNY

Chain of L-lactate dehydrogenase (Plasmodium falciparum (isolate CDC / Honduras)) (Q27743 whole entry, looked up): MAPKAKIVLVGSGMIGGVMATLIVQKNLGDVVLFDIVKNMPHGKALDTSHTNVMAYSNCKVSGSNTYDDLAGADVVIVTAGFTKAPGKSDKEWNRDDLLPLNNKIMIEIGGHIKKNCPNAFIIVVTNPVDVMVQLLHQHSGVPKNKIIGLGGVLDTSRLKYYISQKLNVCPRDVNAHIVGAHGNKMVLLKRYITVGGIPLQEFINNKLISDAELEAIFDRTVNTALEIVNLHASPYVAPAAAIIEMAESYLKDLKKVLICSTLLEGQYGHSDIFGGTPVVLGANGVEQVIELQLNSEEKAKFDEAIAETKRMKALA
Chain of Plasmodium falciparum protein kinase 6 (PK6, PF3D7_1337100) (Q8IDW1 1-305): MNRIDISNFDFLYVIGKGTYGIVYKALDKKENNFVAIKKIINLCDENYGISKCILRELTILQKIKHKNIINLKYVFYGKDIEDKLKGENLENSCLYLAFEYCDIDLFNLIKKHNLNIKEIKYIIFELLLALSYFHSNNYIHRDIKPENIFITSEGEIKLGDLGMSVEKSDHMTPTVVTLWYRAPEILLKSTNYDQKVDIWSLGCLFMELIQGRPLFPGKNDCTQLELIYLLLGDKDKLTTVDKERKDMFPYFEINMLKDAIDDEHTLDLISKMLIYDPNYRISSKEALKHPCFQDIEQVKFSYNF
Chain of Protein kinase 7 (PK7), Plasmodium falciparum 3D7 (PF3D7_0213400) (Q7YTF7 1-343): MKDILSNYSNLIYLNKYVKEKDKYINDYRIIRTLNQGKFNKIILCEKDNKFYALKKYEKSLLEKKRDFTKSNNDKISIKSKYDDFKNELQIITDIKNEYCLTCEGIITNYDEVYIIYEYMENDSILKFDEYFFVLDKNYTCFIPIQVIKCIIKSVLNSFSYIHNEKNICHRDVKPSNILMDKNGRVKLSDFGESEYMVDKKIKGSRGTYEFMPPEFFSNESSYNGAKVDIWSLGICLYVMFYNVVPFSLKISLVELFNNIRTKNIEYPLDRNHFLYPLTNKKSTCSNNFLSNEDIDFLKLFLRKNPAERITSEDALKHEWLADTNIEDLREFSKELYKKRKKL
Chain of Calcium-dependent protein kinase 1 (Plasmodium falciparum (isolate 3D7)) (P62344 whole entry, looked up): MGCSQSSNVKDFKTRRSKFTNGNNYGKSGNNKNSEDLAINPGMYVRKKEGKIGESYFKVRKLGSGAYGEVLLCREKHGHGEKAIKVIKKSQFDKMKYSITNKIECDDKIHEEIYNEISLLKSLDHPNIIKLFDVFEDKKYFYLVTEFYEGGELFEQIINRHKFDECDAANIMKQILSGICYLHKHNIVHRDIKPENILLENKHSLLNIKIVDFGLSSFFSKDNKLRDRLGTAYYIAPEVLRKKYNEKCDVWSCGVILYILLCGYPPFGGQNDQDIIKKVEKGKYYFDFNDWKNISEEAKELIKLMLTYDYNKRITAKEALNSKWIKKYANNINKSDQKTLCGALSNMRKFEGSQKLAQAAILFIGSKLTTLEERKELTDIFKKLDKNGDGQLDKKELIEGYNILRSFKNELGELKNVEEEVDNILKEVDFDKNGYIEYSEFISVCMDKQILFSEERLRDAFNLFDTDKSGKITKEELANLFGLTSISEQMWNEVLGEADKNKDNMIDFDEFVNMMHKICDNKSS

O=C(Nc1ccc(-c2nc3ccccc3[nH]2)cc1)c1cccc(S(=O)(=O)N2CCOCC2)c1
inactive: growth inhibition [1] 43% | inhibition [2] 6% | inhibition [3] -5% | outcome [5] | outcome [6] | outcome [7] | outcome [8]
active: growth inhibition [4] 89%

CCCc1ccc(-c2csc(NC(=O)c3ccc([N+](=O)[O-])o3)n2)cc1
active: inhibition [2] 72% | growth inhibition [4] 85%
inactive: growth inhibition [1] 13% | inhibition [3] 4% | outcome [5] | outcome [6] | outcome [7] | outcome [8]

CCCN1CCN(Cc2ccc(-c3ccc(-c4nc5ccccc5[nH]4)s3)cc2)CC1
inactive: inhibition [2] 29% | inhibition [3] 5% | outcome [5] | outcome [6] | outcome [7] | outcome [8]
active: growth inhibition [1] 93% | growth inhibition [4] 103%

CC1(C)N=C(N)N=C(N)N1OCc1cc(Cl)c(CON2C(N)=NC(N)=NC2(C)C)cc1Cl
inactive: inhibition [2] 21% | inhibition [3] 3% | outcome [5] | outcome [6] | outcome [7] | outcome [8]
active: growth inhibition [1] 77% | growth inhibition [4] 94%

CN(CCCCCNC(=O)/C=C/c1ccc(Cl)c(Cl)c1)CCCCc1c[nH]c2ccccc12
active: growth inhibition [4] 90%
inactive: growth inhibition [1] 15% | inhibition [2] 17% | inhibition [3] 2% | outcome [5] | outcome [6] | outcome [7] | outcome [8]

c1cncc(CN2CCN(Cc3ccc(-c4ccc(-c5nc6ccccc6[nH]5)s4)cc3)CC2)c1
active: growth inhibition [4] 97%
inactive: growth inhibition [1] 34% | inhibition [2] 32% | inhibition [3] 6% | outcome [5] | outcome [6] | outcome [7] | outcome [8]

O=C(C=Cc1ccc(Cl)c(Cl)c1)NCCCCCN1CCC(c2[nH]nc3ccccc23)CC1
active: growth inhibition [4] 99%
inactive: growth inhibition [1] 29% | inhibition [2] 32% | inhibition [3] 0% | outcome [5] | outcome [6] | outcome [7] | outcome [8]

COc1cc(C)ccc1S(=O)(=O)N1CCCCC(c2ccc(C(F)(F)F)cc2)=N1
inactive: inhibition [2] 16% | inhibition [3] -1% | outcome [5] | outcome [6] | outcome [7] | outcome [8]
active: growth inhibition [1] 89% | growth inhibition [4] 92%

CN1CCN(c2ccnc3ccc(NC(=O)Nc4ccc5ccccc5c4)cc23)CC1
inactive: inhibition [2] 2% | inhibition [3] -1% | outcome [5] | outcome [6] | outcome [7] | outcome [8]
active: growth inhibition [1] 99% | growth inhibition [4] 101%

COc1ccc2c(c1)OC(C)(C)CC2=NOS(=O)(=O)c1ccc(C)cc1
active: growth inhibition [4] 97%
inactive: growth inhibition [1] 12% | inhibition [2] 10% | inhibition [3] 4% | outcome [5] | outcome [6] | outcome [7] | outcome [8]

COCCN1CCN(Cc2ccc(-c3ccc(-c4nc5c(C)cccc5[nH]4)s3)cc2)CC1
inactive: inhibition [2] 32% | inhibition [3] -2% | outcome [5] | outcome [6] | outcome [7] | outcome [8]
active: growth inhibition [1] 52% | growth inhibition [4] 95%

CC(C)(CNCc1cc(Cl)cc(Cl)c1)c1nc(-c2ccc(Cl)c(O)c2)c(-c2ccnc(N)n2)[nH]1
inactive: growth inhibition [1] 2% | inhibition [3] -1% | outcome [5] | outcome [6] | outcome [7] | outcome [8]
active: inhibition [2] 54% | growth inhibition [4] 92%

COc1cccc(CCNc2nc(NCc3ccccc3)c3cc(OC)c(OC)cc3n2)c1
inactive: inhibition [2] 20% | inhibition [3] -6% | outcome [5] | outcome [6] | outcome [7] | outcome [8]
active: growth inhibition [1] 99% | growth inhibition [4] 100%

Nc1nc(Nc2ccc(Cl)cc2)nc2ccccc12
inactive: growth inhibition [1] 21% | inhibition [2] 6% | inhibition [3] -2% | outcome [5] | outcome [6] | outcome [7] | outcome [8]
active: growth inhibition [4] 101%

CSc1cccc(NC(=O)Nc2ccc(I)c(OCCN(C)C)c2)c1
active: growth inhibition [4] 97%
inactive: growth inhibition [1] 19% | inhibition [2] 14% | inhibition [3] -1% | outcome [5] | outcome [6] | outcome [7] | outcome [8]

COc1ccc(OC)c2c1C[C@@H]1NC[C@H]2c2c(OC)ccc(OC)c21
active: growth inhibition [4] 99%
inactive: growth inhibition [1] 3% | inhibition [2] 2% | inhibition [3] 1% | outcome [5] | outcome [6] | outcome [7] | outcome [8]

Cc1cccc(NC(=O)NC2CCN(CCCCCNC(=O)/C=C/c3ccc(Cl)c(Cl)c3)CC2)c1
inactive: growth inhibition [1] 21% | inhibition [2] 34% | inhibition [3] -3% | outcome [5] | outcome [6] | outcome [7] | outcome [8]
active: growth inhibition [4] 101%

CC(Oc1ccc(C(=O)c2ccc(F)cc2)cc1)C(=O)N1CCc2ccccc21 (stereo not given)
inactive: inhibition [2] 9% | inhibition [3] 1% | outcome [5] | outcome [6] | outcome [7] | outcome [8]
active: growth inhibition [1] 95% | growth inhibition [4] 95%

NC1CCCN(Cc2cccc(-c3cccc(-c4nc5ccccc5[nH]4)c3)c2)C1 (stereo not given)
inactive: inhibition [2] 24% | inhibition [3] -5% | outcome [5] | outcome [6] | outcome [7] | outcome [8]
active: growth inhibition [1] 61% | growth inhibition [4] 101%

COc1ccc(-n2nc(C)c3c2NC(=O)CC3c2ccccc2OCc2ccccc2F)cc1 (stereo not given)
active: growth inhibition [1] 70% | growth inhibition [4] 93%
inactive: inhibition [2] 38% | inhibition [3] 4% | outcome [5] | outcome [6] | outcome [7] | outcome [8]

CCCN1CCN(CCCCNc2c3ccccc3nc3ccccc23)CC1
inactive: growth inhibition [1] 0% | inhibition [2] 34% | inhibition [3] -8% | outcome [5] | outcome [6] | outcome [7] | outcome [8]
active: growth inhibition [4] 100%

Cc1cc(N2CCNCC2)c2cc(NC(=O)Nc3ccc(Cl)c(Cl)c3)ccc2n1
inactive: inhibition [2] 23% | inhibition [3] -2% | outcome [5] | outcome [6] | outcome [7] | outcome [8]
active: growth inhibition [1] 86% | growth inhibition [4] 100%

CC(Cc1ccc(OCC(=O)NCC2CCN(CCc3cccc(Cl)c3)CC2)cc1)NCCc1cccc(Cl)c1 (stereo not given)
inactive: inhibition [3] -8% | outcome [5] | outcome [6] | outcome [7] | outcome [8]
active: growth inhibition [1] 85% | inhibition [2] 100% | growth inhibition [4] 96%

Cc1cc(N2CCCCC2)nc2ccc(NC(=O)c3cncc(Br)c3)cc12
inactive: inhibition [2] -3% | inhibition [3] 0% | outcome [5] | outcome [6] | outcome [7] | outcome [8]
active: growth inhibition [1] 86% | growth inhibition [4] 101%

Fc1ccc2nc(-c3ccc(-c4ccc(CN5CCC(CCN6CCCCC6)CC5)cc4)s3)[nH]c2c1
inactive: inhibition [3] 3% | outcome [5] | outcome [6] | outcome [7] | outcome [8]
active: growth inhibition [1] 101% | inhibition [2] 96% | growth inhibition [4] 101%

O=C(Nc1cccc(-c2cccc(-c3nc4ccc(C(F)(F)F)cc4[nH]3)c2)c1)c1cccnc1
active: growth inhibition [1] 70% | inhibition [2] 57% | growth inhibition [4] 100%
inactive: inhibition [3] -6% | outcome [5] | outcome [6] | outcome [7] | outcome [8]

CCNc1cc(C(=O)N[C@@H](Cc2ccccc2)[C@H](O)CNC(C)C)cc(N2CC(c3ccccc3)CCS2(=O)=O)c1 (stereo not given in full)
active: growth inhibition [1] 99% | growth inhibition [4] 98%
inactive: inhibition [2] 0% | inhibition [3] -1% | outcome [5] | outcome [6] | outcome [7] | outcome [8]

COc1ccc2cc(-c3nc(-c4c(Cl)cccc4Cl)[nH]c3-c3ccnc(NCCC4CCCN4C)c3)ccc2c1 (stereo not given)
active: growth inhibition [1] 82% | growth inhibition [4] 100%
inactive: inhibition [2] 11% | inhibition [3] 2% | outcome [5] | outcome [6] | outcome [7] | outcome [8]

Nc1nc(-c2ccccn2)nc(-n2nc(-c3cccc(C(F)(F)F)c3)cc2N)n1
active: growth inhibition [1] 74% | growth inhibition [4] 87%
inactive: inhibition [2] 14% | inhibition [3] -5% | outcome [5] | outcome [6] | outcome [7] | outcome [8]

O=C(/C=C/c1ccsc1)N1CCC(CCN2CCC(c3c[nH]c4ccccc34)CC2)CC1
inactive: growth inhibition [1] 24% | inhibition [2] 37% | inhibition [3] 4% | outcome [5] | outcome [6] | outcome [7] | outcome [8]
active: growth inhibition [4] 88%

CCN(CCCN1CCCCC1)c1cc(C)nc(Nc2ccc(C)cc2C)n1
active: growth inhibition [4] 91%
inactive: growth inhibition [1] 35% | inhibition [2] 33% | inhibition [3] 6% | outcome [5] | outcome [6] | outcome [7] | outcome [8]

COc1cc(F)c2ncc(Cl)c([C@@H](O)CN3CCC(NCc4cc5c(cn4)OCCO5)CC3)c2c1
active: growth inhibition [1] 100% | growth inhibition [4] 101%
inactive: inhibition [2] 11% | inhibition [3] 2% | outcome [5] | outcome [6] | outcome [7] | outcome [8]

COc1ccc(Cl)c(CC2c3cc(O)c(Cl)cc3CCN2C)c1 (stereo not given)
inactive: inhibition [2] 9% | inhibition [3] -1% | outcome [5] | outcome [6] | outcome [7] | outcome [8]
active: growth inhibition [1] 72% | growth inhibition [4] 98%

COc1ccc(C(=O)Nc2ccc(Nc3nc(C)cc(N(C)C)n3)cc2)c(OC)c1
active: growth inhibition [1] 72% | growth inhibition [4] 100%
inactive: inhibition [2] 34% | inhibition [3] 0% | outcome [5] | outcome [6] | outcome [7] | outcome [8]

Cc1cc(-c2nc3ccc(N4CCN(C)CC4)cc3[nH]2)nn1Cc1cc(Cl)ccc1OCC(C)C
active: growth inhibition [1] 67% | growth inhibition [4] 99%
inactive: inhibition [2] 41% | inhibition [3] 1% | outcome [5] | outcome [6] | outcome [7] | outcome [8]

Cc1cnccc1/C=C/c1cccc(OCCCN2CCc3ccc(S(C)(=O)=O)cc3CC2)c1
active: growth inhibition [1] 72% | growth inhibition [4] 92%
inactive: inhibition [2] 1% | inhibition [3] 1% | outcome [5] | outcome [6] | outcome [7] | outcome [8]

O=[N+]([O-])c1cccc(-c2ccc(C=NNc3cc(N4CCCC4)nc(N4CCCC4)n3)o2)c1
active: growth inhibition [1] 67% | growth inhibition [4] 100%
inactive: inhibition [2] -6% | inhibition [3] 0% | outcome [5] | outcome [6] | outcome [7] | outcome [8]

CCN(CC)CCNc1ccc(Nc2ccnc3cc4ccccc4cc23)cc1
active: growth inhibition [1] 99% | growth inhibition [4] 102%
inactive: inhibition [2] 36% | inhibition [3] -8% | outcome [5] | outcome [6] | outcome [7] | outcome [8]

CCCC(C)N(Cc1ccc(C(C)(C)C)cc1)C(=O)c1cccc(OC)c1 (stereo not given)
inactive: inhibition [2] 9% | inhibition [3] 1% | outcome [5] | outcome [6] | outcome [7] | outcome [8]
active: growth inhibition [1] 89% | growth inhibition [4] 100%

Cc1ccccc1C1CCN(C2CCC(NC(=O)/C=C/c3ccc(OC(F)(F)F)cc3)CC2)CC1 (stereo not given)
inactive: inhibition [3] -5% | outcome [5] | outcome [6] | outcome [7] | outcome [8]
active: growth inhibition [1] 67% | inhibition [2] 96% | growth inhibition [4] 100%
